From PubChem
PTHR1 ag: agonists of human PTHR1 parathyroid hormone receptor; Q03431; HEK293 GP2 PTHR1 cells, GloSensor cAMP luminescence, 1 h; Potency, µM (top dose mostly 115 µM), usual class: activators; actives 0.075% (n = 410,000); further: nearly all actives have a fitted effect of over 55% in size
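HEK-293-derived GP2 cells expressing PTHR1 and a GloSensor cAMP reporter, 3,000/well, plated overnight, given luciferin plus IBMX (each 0.5 mM as added) for 1 h at 37 °C, then compound for 1 h at 37 °C. Luminescence was read after 15 min at room temperature.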
BRCA1 expr act: activators of BRCA1 expression; MCF7-BRCA1-FFLuc reporter, luminescence, 48 h; response scale: scaled: vehicle 0%, 10 µM genistein 100%; Potency, µM (highest dose often 46.1 µM), usual class: activators; actives 1.1% (n = 380,000); further: nearly all actives have a fitted effect of over 80% in size
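MCF7-BRCA1-FFLuc, 2000 cells/well; 2 h attach, 37 °C/5% CO2; compound 48 h; luciferase substrate 15 min; luminescence end-point. Norm. to genistein 10 microM max activation and DMSO; concentration-response curves fitted.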
LDHA block: inhibitors of human lactate dehydrogenase A | P00338 | purified LDHA, NADH/diaphorase-resazurin fluorescence; stronger effect = lower value | activity change, % (values are at about 110 or 230 µM) | actives 0.15% (n = 480,000) | AID 1347041; in the data active means activity change below about -30%; inconclusive means mostly about -25% to -30%
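Enzyme activity of human lactate dehydrogenase 5 (2 nM; 0.06 mM NADH, 0.2 mM pyruvate, 5 min, RT) is measured via a resazurin/diaphorase fluorescence readout of residual NADH.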
p53 reactivation: re-activators of mutant p53; H1299 p53-A138V BP100-luciferase reporter, luminescence, 24 h; Potency, µM (titrated, usually from 92.2 µM), hits mostly activators; actives 0.063% (n = 320,000); AID 504706; further: nearly all actives have a fitted effect of over 45% in size
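p53-null H1299 cells stably carrying temperature-sensitive p53-A138V and a BP100-luciferase reporter were pinned with compounds (4-point, 1:5 series) and held 24 hrs at 37 deg C. Luminescence was read 10 min after detection reagent.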
RGS4 inhibitor: blocks human RGS4-accelerated GTP hydrolysis | actives 0.039% (n = 390,000) | P49798 | Transcreener GDP fluorescence polarization, RGS4-accelerated GTP hydrolysis | Potency, µM (series often up to 114 µM), hits mostly inhibitors | AID 504845; further: nearly all actives have a fitted effect of over 75% in size
Target sequence (P49798 whole entry, looked up): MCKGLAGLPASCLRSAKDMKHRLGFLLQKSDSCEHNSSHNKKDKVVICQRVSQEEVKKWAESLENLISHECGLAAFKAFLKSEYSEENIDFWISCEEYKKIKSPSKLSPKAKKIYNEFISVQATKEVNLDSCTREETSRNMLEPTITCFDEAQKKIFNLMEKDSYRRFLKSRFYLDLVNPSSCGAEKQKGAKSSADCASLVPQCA
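MLSMR compounds (23 nl, pin-transferred) preincubated 10 min at room temperature with a 500nM (2x) first reagent, then RGS4 at 900nM (2x) plus Transcreener GDP mix added; fluorescence polarization (620/688 nm) read before and after 90 min at 30 °C.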
Each line names hits and unclear results; the compound was inactive in the other large screens. In the library only some 1.1% were active in any assay of this set; here they are far more common. Unless noted, the call rests on the fitted dose curve; in most records, active means well fitted curve in the direction sought with a large enough effect; inconclusive means small, poorly fitted or top-dose-only effect, or another doubt; inactive means no such curve, though single readings can be large; an effect the other way counts as inactive or inconclusive.

O=C(N/N=C\c1ccc(F)cc1)c1ccc(F)cc1	BRCA1 expr act 11µM
COc1cccc(NC(=O)c2cnc[nH]2)c1	none
COc1ccc(-c2cnc(C)o2)cc1S(=O)(=O)Nc1ccc(F)c(F)c1	none (no result: PTHR1 ag, BRCA1 expr act, p53 reactivation, RGS4 inhibitor)
CC(C)C(NC(=O)c1ccc(CS(C)(=O)=O)cc1)c1ccc(F)cc1 (configuration not stated)	none (no result: PTHR1 ag, BRCA1 expr act, p53 reactivation, RGS4 inhibitor)
Cc1noc(-c2ccc(N3CCCCC3)c([N+](=O)[O-])c2)n1	BRCA1 expr act inconclusive (no result: p53 reactivation)
COc1ccc(-c2ccc3nccn3c2)cc1	none (no result: p53 reactivation, RGS4 inhibitor)
O=S(=O)(c1ccc2nc(NCCN3CCN(c4ccccc4F)CC3)ccc2c1)N1CCCC1	none (no result: PTHR1 ag, BRCA1 expr act, p53 reactivation, RGS4 inhibitor)
CCN1CCN(c2nc3ccccc3nc2C(C#N)S(=O)(=O)c2ccccc2)CC1 (configuration not stated)	none (no result: PTHR1 ag, BRCA1 expr act, p53 reactivation, RGS4 inhibitor)
C=CCc1cccc(C=Nc2cccn3cc(-c4ccccc4)nc23)c1O	BRCA1 expr act 11.2µM
c1ccc2c(c1)Sc1ccccc1S2	none (no result: PTHR1 ag, BRCA1 expr act, p53 reactivation, RGS4 inhibitor)
COc1cc(NC(=O)C(C)C)ccc1NC(=O)c1cc2ccccc2o1	BRCA1 expr act 8.9µM (no result: p53 reactivation)
Fc1ccccc1N1CCN(CC2CC3C=CC2C3)CC1 (configuration not stated)	none
Cc1cc2oc(=O)cc(CSc3nnc4ccccn34)c2cc1C	none (no result: PTHR1 ag, BRCA1 expr act, p53 reactivation, RGS4 inhibitor)
CN(C)c1ccc(/C=N\NC(=O)c2csnn2)cc1	none
Clc1cccc(OCCN2CCOCC2)c1	LDHA block -34.2
CC(Nc1ccc2oc(C(C)(C)C)nc2c1)C(=O)N1CCCC1 (configuration not stated)	none (no result: PTHR1 ag, BRCA1 expr act, p53 reactivation, RGS4 inhibitor)
CN1CCN(c2ccc(NC(=O)c3ccc4ccccc4c3)cc2)CC1	p53 reactivation inconclusive
COc1cccc2c1OCC(C(=O)Nc1nccs1)=C2	BRCA1 expr act 4.5µM
O=C(C1CCN(Cc2cccs2)CC1)N1CCN(Cc2ccc3c(c2)OCO3)CC1	LDHA block -32.5
COc1cccc(C=Nc2ccccc2C(=O)Nc2nccs2)c1OC	BRCA1 expr act inconclusive
Cc1ccc(-c2cnn(-c3cccc([N+](=O)[O-])c3)c2N)cc1	BRCA1 expr act 5.62µM
Cc1cccc(-c2noc(CSc3ccccc3)n2)c1	BRCA1 expr act 3.2µM, p53 reactivation inconclusive
CCCc1noc(-c2ccc(N3CCCCC3)c([N+](=O)[O-])c2)n1	BRCA1 expr act 7.1µM (no result: p53 reactivation)
Nc1ccc(-c2nc3ccc(-c4nc5ccc(N)cc5[nH]4)cc3[nH]2)cc1	RGS4 inhibitor 27µM (no result: PTHR1 ag, p53 reactivation)
Cc1cc(OCCN2CCOCC2)ccc1Cl	BRCA1 expr act 12.6µM (no result: p53 reactivation)
NC(=O)CCN1CCN(S(=O)(=O)c2ccc(F)c(F)c2)CC1	none (no result: PTHR1 ag, BRCA1 expr act, p53 reactivation, RGS4 inhibitor)
CCOc1ccc(NC(=O)C(C)Sc2nccn2C)cc1 (configuration not stated)	none
CCONC(=O)CNC(=O)c1ccccc1	none (no result: PTHR1 ag, BRCA1 expr act, p53 reactivation, RGS4 inhibitor)
CC(=O)NCCNC(=O)c1ccc2c(=O)n(CCc3ccccc3)c(=O)[nH]c2c1	BRCA1 expr act 4.5µM (no result: p53 reactivation)
Nc1cccc(-c2nc3ccccc3[nH]2)c1	BRCA1 expr act 10µM, p53 reactivation inconclusive
Cn1cnnc1SCC(=O)Nc1ccc(Oc2ccccc2)cc1	none
COc1ccc2nc(N3CCC(C)CC3)c(C#N)cc2c1	BRCA1 expr act 11µM
O=c1cc(CN2CCN(S(=O)(=O)c3ccccc3)CC2)c2cc(Cl)c(O)cc2o1	none (no result: PTHR1 ag, BRCA1 expr act, p53 reactivation, RGS4 inhibitor)
C=CCNc1nc(Nc2ccccc2F)nc(OCC)n1	BRCA1 expr act 10µM
CCOC(=O)C1=C(COC(=O)c2oc3c(F)cccc3c2C)NC(=O)NC1C (configuration not stated)	none (no result: PTHR1 ag, BRCA1 expr act, p53 reactivation, RGS4 inhibitor)
Cc1ccc(Cc2nc(-c3ccccn3)no2)cc1	BRCA1 expr act 2.2µM
Cn1ccnc1SCC(=O)Nc1ccc(Oc2ccccc2)cc1	BRCA1 expr act 10µM, p53 reactivation inconclusive
CCNc1ccc(S(=O)(=O)N(CC)CC)cc1N	none (no result: PTHR1 ag, BRCA1 expr act, p53 reactivation, RGS4 inhibitor)
CNc1ncc(C(=O)c2ccc(Cl)cc2)s1	BRCA1 expr act 4.5µM
